HCV inhibitor = blocks hepatitis C virus; 3.4% of 340,000 active; Potency, µM (highest dose often 41.8 µM), without a hit: at the highest dose activity change, negative = inhibition, actives largely listed as inhibitors; Huh7.5.1 HCVcc-Cre infection, luciferase reporter, 44 h
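A cell-based infection assay in which seeded cells (1,000 per well) receive test compound after 4 h, are inoculated with HCVcc-Cre at approximately 0.5 moi, and are incubated 44 h before luminescence detection.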
Pf growth 48h = P. falciparum growth inhibition at 48 hours (one generation) | P. falciparum luciferase growth in erythrocytes, 48 h | Potency, µM (series often up to 28.7 µM), for inactives: at the top dose activity change, negative = inhibition, most hits filed as inhibitors | 5.9% of 310,000 active | AID 504832
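Firefly luciferase activity from engineered P. falciparum reports growth; inhibitors lower the luminescent signal. Cultures contained 2% hematocrit erythrocytes at 0.1% final parasitemia.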
Pf growth 96h = inhibits malaria parasite growth, 96 h. P. falciparum luciferase reporter growth, 96 h. Potency, µM (series often up to 28.7 µM), inactives show at the top dose activity change, negative = inhibition, most hits filed as inhibitors. 6.9% of 320,000 active. AID 504834
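Parasite growth measured via integrated firefly luciferase reporter in P. falciparum. Infected erythrocytes at 2% hematocrit, 0.05% parasitemia final were treated 96 hours at 37 C under 5% CO2, and luminescence was read.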
AMA1-RON2 inh = AMA1-RON2 (P. falciparum) interaction inhibition; AlphaScreen AMA1-biotinylated RON2 peptide binding; Potency, µM (titrated, usually from 58.2 µM), for the others: at the top dose activity change, negative = inhibition, most hits filed as inhibitors; 0.2% of 360,000 active; AID 720542;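 also: 0% = vehicle wells and -100% = peptide control; nearly all actives have a fitted effect of over 45% in size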
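AMA1 (3D7) with his tag at 25 nM final met compounds first, then biotinylated RON2 peptide at 25 nM; detection used donor plus acceptor beads, 10 µg/mL apiece, read by AlphaScreen after 30 min at room temperature.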
An asterisk follows results filed as active; ? = inconclusive; nt = not tested or not shown; [ ] = remark or other dose. Shown are actives, neighbours in structure and some others; about 11% of the full set was active somewhere. Calls follow the shape of the dose curve; as a rule, active = well fitted curve in the direction sought with a large enough effect; inconclusive = small, poorly fitted or top-dose-only effect, or another doubt; inactive = no such curve, though single readings can be large; an effect the other way counts as inactive or inconclusive. Unless noted, % is scaled to controls: 0 for no effect and ±100 for the full control effect; potency is read from the fitted curve at half-maximal effect.

SMILES | HCV inhibitor | Pf growth 48h | Pf growth 96h | AMA1-RON2 inh
CC(C)(C)c1ccc2c(c1)OC(C(=O)N/N=C/c1ccc([N+](=O)[O-])o1)CO2 (stereo not given) | ? | ? | 2.94µM* | 16.0%
Cc1onc(-c2c(Cl)cccc2Cl)c1C(=O)Nc1nc(C(C)(C)C)cs1 | ? | ? | 10.4µM* | ?
CC(C)=CCC[C@H](C)C[C@@H]1Cc2[nH][nH]c(=O)c2[C@@H](c2ccc(F)cc2)O1 | nt | nt | nt | 111.6%
O=C(Nc1c(C(=O)N2CCOCC2)cnn1-c1ccccc1)c1ccccc1F | -1.6% | 30.4% | 60.3% | 11.2%
CC(=O)c1cccc(NC(=O)Nc2cnn(Cc3ccc(Cl)cc3Cl)c2)c1 | -28.4% | nt | 9.28µM* | -4.3%
Cc1onc(-c2ccccc2)c1CNS(=O)(=O)c1ccccc1[N+](=O)[O-] | -0.3% | 1.1% | ? | 2.7%
Cc1ccc(N(CC(O)CN2CCCCC2)S(=O)(=O)c2ccccc2)cc1 (stereo not given) | 7.4% | -13.8% | 23.5% | -2.7%
COc1ccccc1Nc1nc(C)cc(C)n1 | -20.2% | 1.3% | ? | 1.4%
O=C(CSc1cccc[n+]1[O-])NN(c1ccccc1)c1ccccc1 | 2.3% | 16.9% | 16.8% | 0.0%
CCC(COC(=O)NC)NC(=O)Oc1ccccc1 (stereo not given) | 15.1% | 56.9% | 4.65µM* | 1.1%
COc1ccc(CNC(=O)c2c(C)cc(=O)oc2C)cc1 | -13.6% | 13.0% | 22.3% | 11.0%
Cc1ccc(OCCN2CCC2(C)C(=O)Nc2ccc3c(c2)OCCO3)cc1 (stereo not given) | nt | nt | nt | -5.9%
COc1ccc(OC)c(CNC(=O)CCC(=O)N2Cc3cccc(OC)c3Oc3ncccc32)c1 | -9.0% | -24.8% | ? | -2.9%
O=C(NC1CCCC1)C(c1ccccc1)N(C(=O)c1csnn1)c1ccccc1F (stereo not given) | 1.6% | -3.3% | -19.7% | 6.1%
CN(CC(=O)Nc1cccc(F)c1)CC(=O)Nc1cc(S(=O)(=O)N2CCOCC2)ccc1Cl | 11.2µM* | ? | -1.8% | 122.8%
O=c1oc2ccccc2c(NC(c2ccccc2)c2ccccc2)c1[N+](=O)[O-] | -9.2% | 10.4µM* | 162.8% | -25.7%
N#Cc1cccnc1N1CCN(C(=O)c2cccc3c2C(=O)c2ccc(Cl)cc2S3(=O)=O)CC1 | 12.6µM* | ? | ? | 7.1%
COc1ccccc1-n1cc(-c2ccccc2)c2c(=S)nc[nH]c21 | 5.2% | 13.1µM* | ? | -4.8%
CCc1nnc(NC(=O)C2CCCN(c3nc(C)cc(C)n3)C2)s1 (stereo not given) | -7.5% | 20.1% | 4.65µM* | -7.8%
COc1ccc(OC)c(C(=O)C(=O)c2cc(OC)ccc2OC)c1 | ? | nt | nt | 11.9%
COc1ccc(C)cc1NC(=O)c1ccoc1C | 14.1µM* | 2.3% | nt | -1.1%
O=S(=O)(Cc1cc(Sc2ccc(Cl)cc2)nc(-c2ccccc2)n1)c1ccccc1 | 6.4% | nt | ? | -6.1%
Cc1cccn2c(CN(C)C3CCOC3)c(C(=O)N3CCCCC3)nc12 (stereo not given) | 21.3% | -10.8% | ? | -8.1%
Cc1cccn2c(CN(C)CCC3CCCCO3)c(C(=O)N3CCCCC3)nc12 (stereo not given) | -4.4% | -1.6% | 13.1µM* | 19.1%
COc1cc2c(c(OC)c1OC)-c1c(cc3c(c1O)OCO3)C[C@@H](C)[C@@H](C)C2 | -29.4% | ? | 10.4µM* | -15.6%
O=C(Nc1cccc(S(=O)(=O)N2CCCCCC2)c1)C1CC(=O)N(c2ccc3c(c2)OCCO3)C1 (stereo not given) | ? | -6.9% | -3.6% | -10.8%
COc1ccc(C(=O)COC(=O)c2cc([N+](=O)[O-])ccc2N2CCOCC2)c(OC)c1 | 1µM* | -7.7% | 2.3% | 5.0%
CCOc1ccc(C2=Nc3ccc(Br)cc3C(c3ccc(N4CCOCC4)cc3)=NN2)cc1 | 2.3% | 10.4µM* | ? | 8.4%
O=C(CCc1c[nH]c2ccccc12)N/N=C/c1ccc2c(c1)OCO2 | 12.6µM* | 13.8% | 0.0% | -22.5%
COc1ccc2sc(NC(=O)NC(=O)c3c(Cl)cccc3Cl)nc2c1 | -17.3% | 10.4µM* | 8.28µM* | -24.8%
